This is an account of results in PubChem BioAssay (EPA / NIEHS).

Records with an inconclusive call do not appear. Active and inactive are the calls of the source. The calls were made as follows, unless noted: active = hit-call score of the fitted dose curve at least 0.9, where 1 is the maximum; inactive = score below 0.9.

Read-out in assay [1]: E-selectin (Homo sapiens) (UniProt P16581)
Description: BSK_3C_Eselectin: BioMAP Diversity Plus: 3C Assay for Eselectin Biomarker Activity (AID 2283015).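 As to outcome: cell surface E-selectin protein quantified by ELISA 24 h after dosing.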 The settings on record: primary human endothelial cells (HUVEC); actives raise or lower the signal. In short, it runs like this:
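Primary human umbilical vein endothelial cells (3C system) were dosed with chemical and cell-surface E-selectin measured by ELISA 24 h later. Bidirectional curve fitting used DMSO as negative control and baseline.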

Read-out in assay [2]: Interleukin-1 alpha (IL1a), IL1A (gene 3552)
Description: BSK_BE3C_IL1a: BioMAP Diversity Plus: BE3C Assay for Interleukin-1 alpha (IL1a) Biomarker Activity (AID 2283016). The settings on record: primary human bronchial epithelial cells; actives raise or lower the signal. Put shortly:
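Human primary bronchial epithelial cells (BE3C system) were dosed with compound and IL-1a measured by ELISA 24 h later. Activity was fitted bidirectionally against DMSO baseline; cytotoxicity was tracked in parallel cultures by SRB total-protein staining.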

Read-out in assay [3]: Human Leukocyte Antigen - DR isotype (HLADR), HLA-DRA (gene 3122)
Description: BSK_3C_HLADR: BioMAP Diversity Plus: 3C Assay for Human Leukocyte Antigen - DR isotype (HLADR) Biomarker Activity (AID 2283019). Conditions: primary human endothelial cells (HUVEC); actives raise or lower the signal. Put shortly: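 Primary human umbilical vein endothelial cells (3C system) were dosed with compound and cell-surface HLA-DR was quantified by ELISA at 24 h. Activity was fitted bidirectionally against DMSO as negative control and baseline.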

Read-out in assay [4]: Interleukin-8 (IL8), CXCL8 (gene 3576)
Description: BSK_3C_IL8: BioMAP Diversity Plus: 3C Assay for Interleukin-8 (IL8) Biomarker Activity (AID 2283020). The settings on record: primary human endothelial cells (HUVEC); actives raise or lower the signal. Put shortly:
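Primary human umbilical vein endothelial cells (3C system) were exposed to test chemical for 24 h, then IL-8 was quantified by ELISA. Responses were fitted bidirectionally against DMSO vehicle as baseline.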

Read-out in assay [5]: Monokine induced gamma interferon (MIG), CXCL9 (gene 4283)
In words: BSK_3C_MIG: BioMAP Diversity Plus: 3C Assay for Monokine induced gamma interferon (MIG) Biomarker Activity (AID 2283021). The settings on record: primary human endothelial cells (HUVEC); actives raise or lower the signal. In short, it runs like this:
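Primary human umbilical vein endothelial cells in the 3C system were exposed to chemical for 24 h, after which MIG was quantified by ELISA. Activity was fitted bidirectionally against DMSO as negative control and baseline.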

Assay [6] addresses human Vitamin D Receptor (VDR), VDR (gene 7421) (UniProt P11473). Description: ATG_VDR_TRANS: Attagene TRANS-FACTORIAL HepG2 Assay for human Vitamin D Receptor (VDR) (AID 2283022; active = hit-call score of the fitted dose curve at least 0.9, where 1 is the maximum). Put shortly: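 HepG2 cells were transiently transfected with multiple GAL4-UAS reporter units, so signal reflects exogenous chimeric receptor-Gal4 activity. After 24 h compound exposure, reporter mRNA was measured by RT-PCR, fluorescent labelling and capillary electrophoresis, fitted for gain of signal versus DMSO.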

Assay [7] in a line: BSK_3C_SRB: Viability Assessment in the BioMAP Diversity Plus: 3C Assay (AID 2283023).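 Also: fitted both ways against DMSO so a hit may be signal rise or drop.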 The settings on record: primary human endothelial cells (HUVEC). In short, it runs like this:
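Primary human umbilical vein endothelial cells in the 3C system were read 24 h after compound dosing. Total protein was stained with 0.1% sulforhodamine B after 10% TCA fixation and read at 560 nm, with bidirectional fitting against DMSO as baseline.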

Read-out in assay [8]: Matrix Metallopeptidase 1 (MMP1), MMP1 (gene 4312)
In words: BSK_BE3C_MMP1: BioMAP Diversity Plus: BE3C Assay for Matrix Metallopeptidase 1 (MMP1) Biomarker Activity (AID 2283024). Conditions: primary human bronchial epithelial cells; actives raise or lower the signal. Put shortly:
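Primary human bronchial epithelial cells were dosed with test chemicals, and MMP1 levels were measured by ELISA 24 h later. Data were fitted bidirectionally against DMSO as the negative control and activity baseline.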

A short description of assay [9]: BSK_3C_Vis: BioMAP Diversity Plus: 3C Assay for Morphology Visualization (AID 2283025).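 Also: fitted both ways so gain or loss versus DMSO counts.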 Conditions: primary human endothelial cells (HUVEC). In short, it runs like this:
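Human umbilical vein endothelial cells in the 3C system were imaged by light microscopy 24 h after chemical dosing to record cell morphology. Activity was fitted bidirectionally against DMSO as negative control and baseline; the endpoint serves as a background control.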

Read-out in assay [10]: Pselectin, SELP (gene 6403)
In words: BSK_4H_Pselectin: BioMAP Diversity Plus: 4H Assay for Pselectin Biomarker Activity (AID 2283026). Conditions: primary human endothelial cells (HUVEC); actives raise or lower the signal. In short, it runs like this: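 Primary human umbilical vein endothelial cells were exposed to test chemical for 24 h, then cell-surface P-selectin was quantified by ELISA. Activity was fitted bidirectionally against DMSO as negative control and baseline.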

The nature of assay [11]: BSK_4H_SRB: Viability Assessment in the BioMAP Diversity Plus: 4H Assay (AID 2283027).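 Also: cells exposed to compound for 24 h before staining.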 Conditions: primary human endothelial cells (HUVEC). Put shortly: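 Human umbilical vein endothelial cells were dosed with chemical and, after 24 h, fixed with 10% TCA, stained with 0.1% sulforhodamine B, and read at 560 nm to give total protein as a cytotoxicity measure. Bidirectional fitting relative to DMSO control.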

Assay [12] can be described thus: BSK_BE3C_SRB: Viability Assessment in the BioMAP Diversity Plus: BE3C Assay (AID 2283028). Conditions: primary human bronchial epithelial cells. Put shortly: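 Human primary bronchial epithelial cells were exposed to test chemicals for 24 h. Total protein in parallel cultures was then measured by staining with 0.1% sulforhodamine B after 10% TCA fixation, with absorbance read at 560 nm. Activity was fitted bidirectionally against DMSO.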

Read-out in assay [13]: Thrombomodulin, THBD (gene 7056)
Description: BSK_3C_Thrombomodulin: BioMAP Diversity Plus: 3C Assay for Thrombomodulin Biomarker Activity (AID 2283029). The settings on record: primary human endothelial cells (HUVEC); actives raise or lower the signal. Put shortly:
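Primary human umbilical vein endothelial cells (3C system) were exposed to chemical for 24 h, then thrombomodulin levels were measured by ELISA. Activity was fitted bidirectionally against the DMSO negative control as baseline.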

Read-out in assay [14]: Urokinase-type plasminogen activator receptor (uPAR), PLAUR (gene 5329)
In words: BSK_4H_uPAR: BioMAP Diversity Plus: 4H Assay for Urokinase-type plasminogen activator receptor (uPAR) Biomarker Activity (AID 2283030). Conditions: primary human endothelial cells (HUVEC); actives raise or lower the signal. In short, it runs like this: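 Primary human umbilical vein endothelial cells were exposed to chemical for 24 h before cell-surface uPAR was quantified by ELISA. Activity was fitted bidirectionally against the DMSO negative control baseline.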

Read-out in assay [15]: Vascular endothelial growth factor receptor 2 (Homo sapiens) (UniProt P35968)
Description: BSK_4H_VEGFRII: BioMAP Diversity Plus: 4H Assay for Vascular endothelial growth factor receptor 2 (VEGFR2) Biomarker Activity (AID 2283031). Conditions: primary human endothelial cells (HUVEC); actives raise or lower the signal. Put shortly: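 Primary human umbilical vein endothelial cells in the BioMAP 4H system were dosed with test chemical, and 24 h later VEGFRII was measured by ELISA. Activity was fitted bidirectionally against DMSO as negative control and baseline.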

For assay [16], the target named is human Retinoid X Receptor beta (RXRb), RXRB (gene 6257) (UniProt P28702). Description: ATG_RXRb_TRANS: Attagene TRANS-FACTORIAL HepG2 Assay for human Retinoid X Receptor beta (RXRb) (AID 2283013; active = hit-call score of the fitted dose curve at least 0.9, where 1 is the maximum). In short, it runs like this:
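HepG2 cells transiently transfected with multiplexed reporter units driven by GAL4-UAS and exogenous chimeric NR-Gal4 proteins; treated 24 h. Reporter mRNA measured by RT-PCR, 6-FAM labelling and capillary electrophoresis; gain-of-signal fitted versus DMSO baseline.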

Read-out in assay [17]: Monocyte Chemoattractant Protein-1 (MCP1), CCL2 (gene 6347)
In words: BSK_3C_MCP1: BioMAP Diversity Plus: 3C Assay for Monocyte Chemoattractant Protein-1 (MCP1) Biomarker Activity (AID 2283017). The settings on record: primary human endothelial cells (HUVEC); actives raise or lower the signal. Put shortly: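 Primary human umbilical vein endothelial cells (3C system) were exposed to test chemical for 24 h, after which MCP-1 was quantified by ELISA. Activity was fitted bidirectionally against DMSO as negative control and baseline.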

Read-out in assay [18]: Monocyte Chemoattractant Protein-1 (MCP1), CCL2 (gene 6347)
In words: BSK_4H_MCP1: BioMAP Diversity Plus: 4H Assay for Monocyte Chemoattractant Protein-1 (MCP1) Biomarker Activity (AID 2283018). Conditions: primary human endothelial cells (HUVEC); actives raise or lower the signal. Put shortly: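 Human umbilical vein endothelial cells (4H system) dosed with chemical; MCP-1 measured by ELISA 24 h after dosing. Bidirectional curve fitting against DMSO negative control as baseline; parallel SRB total-protein staining tracks overt cytotoxicity.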

Assay [19] has as its target human Thyroid Receptor alpha (THRa1), THRA (gene 7067) (UniProt P10827). Description: ATG_THRa1_TRANS: Attagene TRANS-FACTORIAL HepG2 Assay for human Thyroid Receptor alpha (THRa1) (AID 2283014; active = hit-call score of the fitted dose curve at least 0.9, where 1 is the maximum). Put shortly:
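HepG2 cells transiently transfected with multiplexed GAL4-UAS reporter units for exogenous chimeric THRa1-Gal4; reporter mRNA measured 24 h after dosing by RT-PCR, 6-FAM labelling, HpaI digestion and capillary electrophoresis. Gain-of-signal fitted versus DMSO baseline.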

Chain of E-selectin (Homo sapiens) (P16581 whole entry, looked up): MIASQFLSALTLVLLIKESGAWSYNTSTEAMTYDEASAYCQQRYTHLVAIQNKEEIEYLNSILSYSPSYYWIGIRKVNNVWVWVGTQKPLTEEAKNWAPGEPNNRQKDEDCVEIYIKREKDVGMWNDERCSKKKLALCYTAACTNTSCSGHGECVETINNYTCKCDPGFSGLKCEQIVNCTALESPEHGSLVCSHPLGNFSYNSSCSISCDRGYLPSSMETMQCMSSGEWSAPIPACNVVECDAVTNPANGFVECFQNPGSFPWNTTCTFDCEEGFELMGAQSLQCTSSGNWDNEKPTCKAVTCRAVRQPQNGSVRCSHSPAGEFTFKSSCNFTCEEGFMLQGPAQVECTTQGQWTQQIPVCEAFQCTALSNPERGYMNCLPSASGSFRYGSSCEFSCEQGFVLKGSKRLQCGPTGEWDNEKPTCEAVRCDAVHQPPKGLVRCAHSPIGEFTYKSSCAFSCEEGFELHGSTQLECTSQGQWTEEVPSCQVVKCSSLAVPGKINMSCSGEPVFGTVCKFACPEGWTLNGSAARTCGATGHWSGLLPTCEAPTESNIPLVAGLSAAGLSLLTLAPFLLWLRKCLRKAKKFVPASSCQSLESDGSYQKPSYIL
Chain of human Vitamin D Receptor (VDR), VDR (gene 7421) (P11473 whole entry, looked up, the tested form may be a part): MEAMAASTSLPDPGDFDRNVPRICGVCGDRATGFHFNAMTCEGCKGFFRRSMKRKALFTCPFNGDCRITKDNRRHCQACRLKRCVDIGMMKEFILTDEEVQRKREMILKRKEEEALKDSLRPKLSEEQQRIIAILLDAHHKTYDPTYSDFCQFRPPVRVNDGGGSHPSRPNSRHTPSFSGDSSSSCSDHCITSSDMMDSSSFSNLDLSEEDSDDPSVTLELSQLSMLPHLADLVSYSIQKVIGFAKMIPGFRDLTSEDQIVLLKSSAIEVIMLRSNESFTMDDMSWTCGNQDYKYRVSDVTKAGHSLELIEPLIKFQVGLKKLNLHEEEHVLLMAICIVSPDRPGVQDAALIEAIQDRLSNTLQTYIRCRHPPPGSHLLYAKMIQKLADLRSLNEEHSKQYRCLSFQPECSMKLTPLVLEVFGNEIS
Chain of human Retinoid X Receptor beta (RXRb), RXRB (gene 6257) (P28702 whole entry, looked up, the tested form may be a part): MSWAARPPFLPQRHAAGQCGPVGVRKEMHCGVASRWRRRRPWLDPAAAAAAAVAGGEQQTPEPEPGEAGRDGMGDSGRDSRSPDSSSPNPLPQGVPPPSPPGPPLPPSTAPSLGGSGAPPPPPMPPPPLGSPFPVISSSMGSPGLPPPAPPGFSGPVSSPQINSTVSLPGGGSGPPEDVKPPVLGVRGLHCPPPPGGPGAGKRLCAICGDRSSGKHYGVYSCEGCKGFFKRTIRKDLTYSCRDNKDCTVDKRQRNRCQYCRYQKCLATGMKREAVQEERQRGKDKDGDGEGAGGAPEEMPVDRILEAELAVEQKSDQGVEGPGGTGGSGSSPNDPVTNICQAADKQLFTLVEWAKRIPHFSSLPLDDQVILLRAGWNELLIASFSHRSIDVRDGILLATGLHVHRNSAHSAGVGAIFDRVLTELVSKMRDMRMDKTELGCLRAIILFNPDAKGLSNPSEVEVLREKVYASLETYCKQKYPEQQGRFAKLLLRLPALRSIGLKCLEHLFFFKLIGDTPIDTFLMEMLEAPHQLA
Chain of human Thyroid Receptor alpha (THRa1), THRA (gene 7067) (P10827 whole entry, looked up, the tested form may be a part): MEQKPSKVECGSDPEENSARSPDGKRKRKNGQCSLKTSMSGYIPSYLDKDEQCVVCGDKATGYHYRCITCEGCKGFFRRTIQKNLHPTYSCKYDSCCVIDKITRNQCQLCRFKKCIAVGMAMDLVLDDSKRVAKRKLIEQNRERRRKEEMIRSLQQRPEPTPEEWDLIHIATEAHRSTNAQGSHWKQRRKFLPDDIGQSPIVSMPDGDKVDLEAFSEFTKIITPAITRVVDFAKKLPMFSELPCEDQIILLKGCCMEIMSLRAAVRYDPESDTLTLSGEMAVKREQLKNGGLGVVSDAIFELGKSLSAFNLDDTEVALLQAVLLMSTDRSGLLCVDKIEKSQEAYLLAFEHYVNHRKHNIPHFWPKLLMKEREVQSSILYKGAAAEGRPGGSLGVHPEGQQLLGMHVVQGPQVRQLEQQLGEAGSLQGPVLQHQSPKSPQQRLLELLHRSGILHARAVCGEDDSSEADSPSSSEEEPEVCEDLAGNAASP

Regarding `NC(=O)NO`, the result in [1], in assay [2], in assay [3], in assay [4], in assay [5] and in assay [6] was inactive. In addition, the result in assay [7], in [8], in assay [9], in assay [10], in assay [11] and in assay [12] was inactive. The outcome in assay [13], in assay [14] and in [15] was inactive.

Consider `CC(C)CCCCCCCOC(=O)CCCCC(=O)OCCCCCCCC(C)C`, for which the AC50 in [16] was 100 µM (active). Besides, the result in [1], in [2], in assay [17], in assay [18], in [3] and in assay [4] was inactive. Further, the result in assay [5], in assay [6], in assay [7], in assay [8], in assay [9] and in assay [10] was inactive. Also, the outcome in [11], in [12], in [13] and in [14] was inactive.

For the molecule `O=C(O)c1cccc(Oc2ccccc2)c1`, the result in assay [16], in assay [19], in assay [1], in assay [2], in assay [17] and in [3] was inactive. The outcome in assay [4], in [5], in assay [6], in assay [7], in assay [8] and in assay [10] was inactive. For the same molecule, the outcome in assay [12], in assay [13], in [14] and in assay [15] was inactive.

Take `CC[C@H](C)C(=O)O[C@H]1C[C@@H](C)C=C2C=C[C@H](C)[C@H](CC[C@@H]3C[C@@H](O)CC(=O)O3)[C@H]21`: the result in assay [16], in assay [5], in assay [6] and in [13] was inactive. Besides, the AC50 in assay [1] is 31.6 µM (active); in assay [2], 33.6 µM (active); in [17], 24 µM (active); in assay [3] it was 31.5 µM (active); in [7], 9.87 µM (active); in [8], 33.8 µM (active). The AC50 in assay [10] was 32.9 µM (active); in assay [14] it was 19.9 µM (active).

`CC(=O)OCCC(C)C`: the molecule was called inactive in assay [16], in assay [1], in [2], in assay [3], in assay [5] and in [7]. Moreover, the result in assay [8], in assay [9], in [10], in [11], in assay [12] and in assay [13] was inactive. Besides, the result in assay [14] and in assay [15] was inactive.

Take `CC(=O)c1ccc2c(c1)[C@H](NC(=O)c1ccc(F)cc1)[C@@H](O)C(C)(C)O2`: the result in assay [1], in assay [2], in [17], in assay [18], in assay [3] and in assay [4] was inactive. Further, the result in assay [5], in [7], in assay [8], in assay [10], in assay [12] and in assay [13] was inactive. For the same molecule, the outcome in assay [14] was inactive.

As for `O=C1CCC(N2C(=O)c3ccccc3C2=O)C(=O)N1` (centres undefined), the outcome in [19], in assay [1], in [2], in assay [18], in assay [3] and in [5] was inactive. Further, the result in assay [7], in assay [8], in assay [9], in assay [10], in [11] and in assay [12] was inactive. The result in assay [13] and in [14] was inactive.

For `CCOCCO`, the result in assay [1], in assay [2], in assay [17], in [3], in assay [5] and in assay [7] was inactive. The result in [8], in assay [9], in assay [10], in assay [11], in [12] and in [13] was inactive. The result in assay [14] was inactive.

What is called AC50 is the midpoint of the concentration-response curve, whichever way the signal moves.
